Shown are actives, neighbours in structure and some others; about 3.2% of the full set was active somewhere.
ALOX15B inhib: inhibitors of human 15-lipoxygenase 2 (ALOX15B) | purified 15hLO-2, xylenol orange hydroperoxide absorbance | Potency, µM (series often up to 57.1 µM), most hits filed as inhibitors | 110,000 compounds, 0.56% hits | O15296; further: nearly all actives have a fitted effect of over 60% in size
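Read-out: hydroperoxide product oxidises ferrous iron, measured as xylenol orange complex via the 573-to-405 nm absorbance ratio after 30 min. Reaction: 50 nM enzyme, 15 min compound preincubation, 45 uM arachidonic acid, 90 min RT, Hepes pH 7.5 with Triton X-100.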
PNC assembly inh: blocks assembly of the perinucleolar compartment. activity change (PNC), negative = inhibition, % at 10 µM. PC3M PTB-GFP, PNC prevalence imaging, 16 h; stronger effect = lower value. 140,000 compounds, 3.1% hits;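 active means readout at or below -70, meaning at least 70% loss of cells showing the perinucleolar compartment, a nuclear body marking cancer cells; inconclusive means readout between -30 and a set limit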
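Compounds are pinned in duplicate onto adhered PC3M cells stably expressing GFP-tagged PTB and incubated 16 h at 37 C. Cells are then fixed, nuclei stained with Hoechst, and PNC-positive cells counted.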
12-hLO inh: inhibitors of human 12-lipoxygenase (ALOX12); Potency, µM (top dose mostly 57.1 µM), actives largely listed as inhibitors; P18054; 150,000 compounds, 0.12% hits; purified 12-hLO, xylenol orange hydroperoxide absorbance; further: nearly all actives have a fitted effect of over 55% in size
Target sequence (P18054 whole entry, looked up): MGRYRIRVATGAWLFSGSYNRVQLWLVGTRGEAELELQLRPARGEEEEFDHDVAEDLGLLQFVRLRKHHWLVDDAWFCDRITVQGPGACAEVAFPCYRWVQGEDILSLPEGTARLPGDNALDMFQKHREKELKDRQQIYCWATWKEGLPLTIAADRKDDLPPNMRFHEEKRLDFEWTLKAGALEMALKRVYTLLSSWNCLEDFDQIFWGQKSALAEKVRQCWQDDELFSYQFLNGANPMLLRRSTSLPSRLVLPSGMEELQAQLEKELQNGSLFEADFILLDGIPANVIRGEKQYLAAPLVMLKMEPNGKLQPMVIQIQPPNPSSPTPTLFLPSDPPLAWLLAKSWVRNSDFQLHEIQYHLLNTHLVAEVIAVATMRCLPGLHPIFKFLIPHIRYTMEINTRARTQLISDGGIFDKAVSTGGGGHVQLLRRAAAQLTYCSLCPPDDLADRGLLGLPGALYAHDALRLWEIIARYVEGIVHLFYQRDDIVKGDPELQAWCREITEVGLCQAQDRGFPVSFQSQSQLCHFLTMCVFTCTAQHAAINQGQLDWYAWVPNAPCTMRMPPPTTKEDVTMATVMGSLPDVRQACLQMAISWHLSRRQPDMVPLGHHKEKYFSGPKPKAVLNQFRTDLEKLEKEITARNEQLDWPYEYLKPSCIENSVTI
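Purified human 12hLO (150 nM final) was preincubated with compounds for 15 min at room temperature in 25 mM Hepes pH 7.0, 0.01% Triton X-100, then reacted with 40 uM arachidonic acid for 30 min. Hydroperoxide was detected with ferrous iron/xylenol orange.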
Hits are given with their value; . = inactive; ? = inconclusive; / = no result given; [ ] = remark or other dose. Unless noted, the call rests on the fitted dose curve; in most records, active means well fitted curve in the direction sought with a large enough effect; inconclusive means small, poorly fitted or top-dose-only effect, or another doubt; inactive means no such curve, though single readings can be large; an effect the other way counts as inactive or inconclusive.

SMILES | ALOX15B inhib | PNC assembly inh | 12-hLO inh
COc1ccc(C2C(C(C)=O)=C(O)C(=O)N2CCCn2ccnc2)cc1 (stereo unspecified) | . | . | .
Cn1cccc1C(=O)N1CCC2(CC1)CN(Cc1ccc(C#N)cc1)C2 | . | / | .
N#C/C(=C/c1ccc(N2CCCCCC2)o1)c1cccc(F)c1 | 7.9µM | ? | ?
Fc1ccc2[nH]c3c(N4CCN(c5ccccc5)CC4)ncnc3c2c1 | . | -126 | .
COc1ccc(-c2nc3ccccc3n2Cc2ccc(C)cc2)cc1 | . | -82.1 | .
N#Cc1nc(COc2ccccc2Cl)oc1N1CCCCCC1 | / | -122 | .
O=C(NC1CCCCC1)C1CCN(c2cnccn2)CC1 | . | -94.5 | .
COC(=O)c1cccc(COC(=O)CNC(=O)c2ccco2)c1 | . | ? | .
COc1ccccc1OCC(=O)c1[nH]c(C)c(C(C)=O)c1C | / | . | .
Cc1ccc(Oc2ccc(NC(=O)c3ccco3)cc2)cc1 | . | . | .
Cn1c(SCC(=O)N2CCOCC2)nc2cccnc21 | . | . | .
Cc1ccc(Cl)cc1N1CCN(C(=O)c2cc3c(=O)[nH]c4ccccc4c3n2C)CC1 | / | ? | .
O=C(C1CCCN(S(=O)(=O)c2cnc[nH]2)C1)N1CCN(c2ccc(Cl)cc2)CC1 (stereo unspecified) | . | . | .
Cc1ccc(-c2nn(CC(=O)NCCN3CCOCC3)c(=O)c3ccccc23)cc1 | . | . | .
Cc1nn(-c2ccccc2)c(C)c1/C=N/NC(=O)CSc1nnc(SCc2ccc(Cl)cc2)s1 | / | . | .
CC(C)Oc1ccccc1C1CC(=O)Nc2cc3c(cc21)OCCO3 (stereo unspecified) | . | -97 | .
CC(=O)Nc1ccc(OCC(O)CN2CCN(c3cccc(Cl)c3)CC2)cc1 (stereo unspecified) | . | . | .
COc1cc(OC)c(-c2nn3c(-c4ccncc4)nnc3s2)cc1OC | . | -136 | .
C[C@@H]1NC(=O)c2cc([N+](=O)[O-])cc(I)c2OCC[C@@H](C(N)=O)NC(=O)[C@H](CCC(=O)O)NC1=O | / | . | .
Nc1ccc(N(c2ccccc2)c2ccc(N)cc2)cc1 | 0.631µM | . | .
COc1ccc(OC)c(C2SCCN2S(C)(=O)=O)c1 (stereo unspecified) | . | . | .
Cn1ncc([N+](=O)[O-])c1C(=O)Nc1ccc(-c2nc3ccccc3[nH]2)cc1 | . | . | .
O=C(Nc1cccc(Oc2ccc3c(c2)C(=O)NC3=O)c1)c1ccco1 | .[11.4 µM] | -92 | .
COc1ccc(/C(C)=N/OCC(=O)N2CC3(C)CC2CC(C)(C)C3)cc1 (stereo unspecified) | / | . | .
COc1ccc(/C=N/N2CCN(C3c4ccccc4-c4ccccc43)CC2)cc1O | / | ? | .
SMILES | ALOX15B inhib | PNC assembly inh | 12-hLO inh
COC(=O)Cc1ccc(NC(=S)NN2CCOCC2)cc1 | / | . | .
CS(=O)(=O)N1CCC2(CCCN(c3ccccn3)C2)CC1 | . | / | .
O=C(NCCN1C(=O)S/C(=C\c2ccc(F)cc2)C1=O)c1cccc(S(=O)(=O)N2CCOCC2)c1 | / | . | .
C[C@H](N)C(=O)OC(C)(C)Cc1ccc(Cl)cc1 | . | / | .
Cc1ccc(C(=O)c2c[nH]cc2-c2ccccc2)cc1 | / | . | .
CCN(CC)Cc1c(O)ccc2c(=O)c(Oc3ccccc3OC)coc12 | . | -80.1 | .
Cc1c(CNC2CCCC2)c(C(=O)O)c(C)n1Cc1ccccc1 | / | ? | .
CCOc1ccc(NCc2nc3ccccc3n2CCOc2ccccc2)cc1 | / | -113 | .
Cc1ccc(-c2cc(C(=O)O)n[nH]2)o1 | . | . | .
Cc1noc(C)c1-c1cc(NCc2ccccc2)ncn1 | . | / | .
O=C(O)[C@@H]1[C@@H](C(=O)NCc2ccncc2)[C@@H]2C=C[C@@H]1O2 | .[11.4 µM] | / | .[11.4 µM]
COc1cc(OC)c(-c2nn3c(-c4cccnc4)nnc3s2)cc1OC | . | . | .
O=C(O)CCCCn1ccc(=O)[nH]c1=O | .[11.4 µM] | / | .[11.4 µM]
COc1ccccc1C(=O)Nc1ccc(C2=NNC(=O)CC2C)cc1 (stereo unspecified) | / | -113.8 | .
COc1ncc2nc(-c3cccs3)c(=O)n(Cc3cccs3)c2n1 | . | / | /
Cn1c2c(c(=O)n(C)c1=O)CN(CCCN1CCOCC1)CN2 | . | -84.1 | .
CCOC(=O)c1oc2ccccc2c1CN1CCN(C(=O)c2ccccc2)CC1 | / | -109 | .
O=C(Cn1c(C(=O)NCC2CCCO2)cc2sccc21)c1ccccc1 (stereo unspecified) | . | . | .
CCN(CC)S(=O)(=O)c1ccc(Br)c(OC)c1 | . | . | .
O=C1c2ccccc2C(=O)C12OC(c1ccccc1)C1(C(=O)c3ccccc3C1=O)C2c1cccc([N+](=O)[O-])c1 (stereo unspecified) | / | -100.0 | .
Cc1ccc(C(=O)OCC(=O)Nc2ccc3c(c2)OCO3)o1 | / | -100 | .
CC(C)c1ccc(NC(=O)CSc2ncccc2C(=O)Oc2cccc([N+](=O)[O-])c2)cc1 | / | . | .
Cc1cnc(CNc2ncnc3ccc(-c4ccccc4C)cc23)cn1 | . | / | /
COc1cccc(CNC(=O)c2cc3oc4ccccc4c3n2C)c1OC | . | -106 | .
O=S(Cc1ccc(Cl)cc1)CC(O)COc1ccc(Cl)cc1 (stereo unspecified) | . | . | .
SMILES | ALOX15B inhib | PNC assembly inh | 12-hLO inh
Cc1c(C)n(C)c2ccc(C(=O)NCc3cccs3)cc12 | / | -119 | .
CN(C)CCCN1C(=O)C(=O)/C(=C(/O)c2ccc3c(c2)OCCO3)C1c1ccco1 (stereo unspecified) | . | -86.0 | .
COc1cc(OC)c(C2CC(=O)N3CN(c4ccccc4)CSC3=C2C#N)cc1OC (stereo unspecified) | 10µM | . | .
COc1ccccc1CCn1c(=O)c(-c2ccc(F)c(F)c2)nc2cncnc21 | . | / | /
Cc1c(NC(=O)/C(C#N)=C/c2ccc(-c3ccc(Cl)cc3)o2)c(=O)n(-c2ccccc2)n1C | / | . | .
O=C(Nc1ccc2c(c1)OCO2)N1CCOCC1 | . | . | .
CCNc1nc(Oc2ccc(=O)n(-c3ccccc3)n2)nc(N(C)C)n1 | . | . | .
COCCn1c(-c2ccccc2)nc2ccccc21 | / | -113.4 | .
CCCn1c(SCC(=O)N2CCc3ccccc32)nnc1-c1ccco1 | . | . | .
CCOc1ccccc1C(=O)Nc1ccsc1C(=O)OC | / | -110.0 | .
O=C(CCCN1CCC(O)(c2cccc(C(F)(F)F)c2)CC1)c1ccc(F)cc1 | . | / | .
COc1ccc(C(=O)N2CCC[C@@]3(CCN(C)C3)C2)cc1 | . | / | .
c1ccc(-c2ccccc2OCCCN2CCCC2)cc1 | / | -107.0 | .
COc1ccc(-n2c(SCC(=O)Nc3nccs3)nnc2-c2ccoc2C)cc1 | . | . | .
CCCCNC(=O)C1CC(c2c(Cl)cccc2Cl)=NO1 (stereo unspecified) | . | . | .
CC(=O)N[C@@H](CSC(=O)[C@]1([C@@H](O)C(C)C)NC(=O)[C@H](C)[C@@H]1O)C(=O)O | .[0.0915 µM] | / | .[0.00818 µM]
Cc1cccc2sc(N)nc12 | . | / | .
COc1cc(NC(=S)NC(=O)CC(C)C)ccc1NC(=O)c1cc2ccccc2o1 | / | . | .
O=c1[nH]cc(F)c(=O)[nH]1 | .[0.0915 µM] | -115 | .

Screens as filed in PubChem.
